# From article PMC7862700, “An all-to-all approach to the identification of sequence-specific readers for epigenetic DNA modifications on cytosine”
# Columns and labels:
# Assay in all cases: DAPPL (digital affinity profiling via proximity ligation, sequencing); 10 mM Tris-HCl pH 7.5, 50 mM NaCl, 1 mM DTT, 4% glycerol, room temperature, 30 min; GST-TFs on glutathione beads, 16-mer random dsDNA library, 0.1% formaldehyde crosslink after washing; high values mean tight binding
# [1] = target: T1, FLI1 (Homo sapiens, UniProt Q01543 1-452); conditions: protein: recombinant; tags: N-terminal GST; dsDNA, one strand shown
# T1 sequence: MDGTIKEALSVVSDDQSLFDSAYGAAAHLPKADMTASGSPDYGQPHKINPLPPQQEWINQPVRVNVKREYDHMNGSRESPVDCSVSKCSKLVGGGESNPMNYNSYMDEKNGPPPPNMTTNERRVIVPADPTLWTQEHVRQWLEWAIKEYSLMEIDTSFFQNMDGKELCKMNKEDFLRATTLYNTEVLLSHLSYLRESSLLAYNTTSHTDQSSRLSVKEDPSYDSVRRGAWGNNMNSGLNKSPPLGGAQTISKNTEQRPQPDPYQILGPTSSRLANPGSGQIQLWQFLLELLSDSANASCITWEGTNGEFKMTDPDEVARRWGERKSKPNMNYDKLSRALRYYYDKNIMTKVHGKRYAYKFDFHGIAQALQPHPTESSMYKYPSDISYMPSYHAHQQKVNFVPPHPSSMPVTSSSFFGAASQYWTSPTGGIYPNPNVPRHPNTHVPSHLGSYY
# How it was run: (§1)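 Pools of DNA-barcoded human transcription factors, expressed in yeast as GST fusions on glutathione beads and combined with a tag-only sample, were incubated with 200 nmole of a 16-mer random double-stranded DNA library. Incubation took 30 min at room temperature in Tris/NaCl/DTT/glycerol buffer and was followed by washing, 0.1% formaldehyde crosslinking, proximity ligation (BsaI/T4 ligase, 1 h, 37 °C), PCR amplification and sequencing on an Illumina NextSeq500. Binding signal is the ratio of a hexamer's read frequency for a factor to its frequency for the tag-only sample.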
# [2] = target: T2, ELK1 (Homo sapiens, UniProt P19419 1-428); conditions: protein: recombinant; tags: N-terminal GST; dsDNA, one strand shown
# T2 sequence: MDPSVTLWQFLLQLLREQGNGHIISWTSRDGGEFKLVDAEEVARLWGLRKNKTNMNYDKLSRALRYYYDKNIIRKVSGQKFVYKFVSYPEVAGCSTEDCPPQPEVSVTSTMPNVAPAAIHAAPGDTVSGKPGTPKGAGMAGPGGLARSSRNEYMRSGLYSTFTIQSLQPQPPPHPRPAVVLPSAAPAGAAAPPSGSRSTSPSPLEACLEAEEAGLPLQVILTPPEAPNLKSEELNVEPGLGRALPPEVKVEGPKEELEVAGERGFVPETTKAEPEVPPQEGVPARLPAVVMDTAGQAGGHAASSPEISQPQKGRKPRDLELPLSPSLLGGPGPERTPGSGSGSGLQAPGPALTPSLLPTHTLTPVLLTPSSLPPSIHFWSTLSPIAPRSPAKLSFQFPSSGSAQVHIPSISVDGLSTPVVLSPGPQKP
# How it was run: as §1
# [3] = target: T3, GABPA (Homo sapiens, UniProt Q06546 1-454); conditions: protein: recombinant; tags: N-terminal GST; dsDNA, one strand shown
# T3 sequence: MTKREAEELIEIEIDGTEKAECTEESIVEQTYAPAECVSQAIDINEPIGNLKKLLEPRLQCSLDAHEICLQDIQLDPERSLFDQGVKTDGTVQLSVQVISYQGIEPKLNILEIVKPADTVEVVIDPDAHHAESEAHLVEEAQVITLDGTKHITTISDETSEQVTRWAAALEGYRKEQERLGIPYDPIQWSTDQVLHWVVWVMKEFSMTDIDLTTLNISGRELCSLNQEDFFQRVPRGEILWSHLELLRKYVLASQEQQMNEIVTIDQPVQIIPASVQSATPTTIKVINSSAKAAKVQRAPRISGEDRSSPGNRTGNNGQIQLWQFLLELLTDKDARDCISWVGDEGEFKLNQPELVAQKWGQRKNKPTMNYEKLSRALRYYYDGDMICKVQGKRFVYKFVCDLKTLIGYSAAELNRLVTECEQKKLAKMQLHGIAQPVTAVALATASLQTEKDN
# How it was run: as §1
# [4] = target: T4, ERG (Homo sapiens, UniProt P11308 1-479); conditions: protein: recombinant; tags: N-terminal GST; dsDNA, one strand shown
# T4 sequence: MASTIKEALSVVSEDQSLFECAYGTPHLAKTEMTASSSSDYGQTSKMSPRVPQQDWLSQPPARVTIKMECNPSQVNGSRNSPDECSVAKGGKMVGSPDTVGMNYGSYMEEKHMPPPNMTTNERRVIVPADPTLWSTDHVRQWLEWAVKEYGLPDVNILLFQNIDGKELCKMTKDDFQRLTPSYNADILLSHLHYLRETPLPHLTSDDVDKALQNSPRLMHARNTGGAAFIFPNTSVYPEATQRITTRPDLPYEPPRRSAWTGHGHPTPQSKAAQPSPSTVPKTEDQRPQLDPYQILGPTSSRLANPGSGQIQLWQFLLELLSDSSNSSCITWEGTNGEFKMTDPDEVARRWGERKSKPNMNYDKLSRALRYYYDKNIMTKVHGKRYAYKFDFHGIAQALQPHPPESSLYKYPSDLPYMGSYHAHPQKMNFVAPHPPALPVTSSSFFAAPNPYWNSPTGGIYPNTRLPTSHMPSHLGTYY
# How it was run: as §1
# [5] = target: ELF1 (Homo sapiens, UniProt P32519 1-619); conditions: protein: recombinant; tags: N-terminal GST; dsDNA, one strand shown
# Chain of ELF1 (P32519 whole entry): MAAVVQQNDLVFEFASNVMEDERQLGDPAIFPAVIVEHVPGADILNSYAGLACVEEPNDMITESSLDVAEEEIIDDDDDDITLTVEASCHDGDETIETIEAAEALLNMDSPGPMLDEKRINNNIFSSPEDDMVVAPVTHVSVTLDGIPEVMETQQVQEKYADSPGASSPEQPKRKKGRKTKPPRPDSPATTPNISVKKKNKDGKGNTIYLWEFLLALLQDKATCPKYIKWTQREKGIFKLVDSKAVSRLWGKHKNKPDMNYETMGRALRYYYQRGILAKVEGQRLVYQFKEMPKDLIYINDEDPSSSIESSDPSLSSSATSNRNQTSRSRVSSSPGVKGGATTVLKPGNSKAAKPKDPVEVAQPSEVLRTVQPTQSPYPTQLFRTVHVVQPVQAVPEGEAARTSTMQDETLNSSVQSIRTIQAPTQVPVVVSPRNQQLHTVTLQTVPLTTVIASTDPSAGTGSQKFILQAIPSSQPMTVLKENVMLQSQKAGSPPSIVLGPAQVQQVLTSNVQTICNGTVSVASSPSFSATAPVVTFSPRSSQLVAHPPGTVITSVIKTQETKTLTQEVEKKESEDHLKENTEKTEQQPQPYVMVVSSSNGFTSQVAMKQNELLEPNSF
# How it was run: as §1
# [6] = target: SPI1 (Homo sapiens, UniProt P17947 1-270); conditions: protein: recombinant; tags: N-terminal GST; dsDNA, one strand shown
# How it was run: as §1
# [7] = target: SPIB (Homo sapiens, UniProt Q01892 1-262); conditions: protein: recombinant; tags: N-terminal GST; dsDNA, one strand shown
# Chain of SPIB (Q01892 whole entry): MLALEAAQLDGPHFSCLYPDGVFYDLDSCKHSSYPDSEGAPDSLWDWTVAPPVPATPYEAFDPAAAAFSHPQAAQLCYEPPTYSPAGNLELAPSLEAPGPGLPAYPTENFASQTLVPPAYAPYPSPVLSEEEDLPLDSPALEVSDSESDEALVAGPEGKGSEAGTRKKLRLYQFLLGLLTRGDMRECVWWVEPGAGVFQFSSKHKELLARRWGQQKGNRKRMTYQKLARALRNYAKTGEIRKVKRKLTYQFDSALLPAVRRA
# How it was run: as §1
# [8] = target: T5, ELK3 (Homo sapiens, UniProt P41970 1-407); conditions: protein: recombinant; tags: N-terminal GST; dsDNA, one strand shown
# T5 sequence: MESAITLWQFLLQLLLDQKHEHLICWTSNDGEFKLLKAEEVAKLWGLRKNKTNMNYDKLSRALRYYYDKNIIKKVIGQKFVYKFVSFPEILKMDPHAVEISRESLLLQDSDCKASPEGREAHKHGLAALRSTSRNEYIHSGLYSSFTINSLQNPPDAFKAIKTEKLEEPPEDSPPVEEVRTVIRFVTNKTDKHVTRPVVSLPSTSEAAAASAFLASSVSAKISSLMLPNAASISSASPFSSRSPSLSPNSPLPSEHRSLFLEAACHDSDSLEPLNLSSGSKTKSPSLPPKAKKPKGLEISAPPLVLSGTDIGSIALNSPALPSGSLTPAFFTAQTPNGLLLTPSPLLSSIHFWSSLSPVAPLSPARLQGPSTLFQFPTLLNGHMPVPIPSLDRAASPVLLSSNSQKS
# How it was run: as §1
# [9] = target: T6, FEV (Homo sapiens, UniProt Q99581 1-238); conditions: protein: recombinant; tags: N-terminal GST; dsDNA, one strand shown
# T6 sequence: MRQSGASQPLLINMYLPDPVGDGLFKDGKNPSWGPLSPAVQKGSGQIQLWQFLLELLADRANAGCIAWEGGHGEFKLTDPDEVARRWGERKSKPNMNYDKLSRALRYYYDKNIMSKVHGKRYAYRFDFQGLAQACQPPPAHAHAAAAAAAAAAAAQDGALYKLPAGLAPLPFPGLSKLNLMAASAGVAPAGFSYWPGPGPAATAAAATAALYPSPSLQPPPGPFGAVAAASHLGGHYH
# How it was run: as §1
# [10] = target: ETV5 (Homo sapiens, UniProt P41161 1-510); conditions: protein: recombinant; tags: N-terminal GST; dsDNA, one strand shown
# Chain of ETV5 (P41161 whole entry): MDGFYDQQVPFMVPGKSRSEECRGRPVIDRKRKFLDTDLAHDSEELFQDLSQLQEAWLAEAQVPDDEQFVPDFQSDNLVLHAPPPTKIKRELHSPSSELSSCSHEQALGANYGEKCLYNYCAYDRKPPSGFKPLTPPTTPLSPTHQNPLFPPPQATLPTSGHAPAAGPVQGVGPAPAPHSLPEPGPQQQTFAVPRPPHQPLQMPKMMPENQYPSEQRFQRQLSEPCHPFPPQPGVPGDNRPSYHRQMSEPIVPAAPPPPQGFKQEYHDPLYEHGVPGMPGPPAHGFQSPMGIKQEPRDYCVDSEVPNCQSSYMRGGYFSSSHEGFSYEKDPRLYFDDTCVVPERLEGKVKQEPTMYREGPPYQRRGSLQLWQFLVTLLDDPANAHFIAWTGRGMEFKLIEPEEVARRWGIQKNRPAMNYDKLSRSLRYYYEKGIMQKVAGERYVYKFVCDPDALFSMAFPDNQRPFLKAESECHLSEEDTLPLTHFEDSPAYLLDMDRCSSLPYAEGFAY
# How it was run: as §1
# [11] = target: HSF1 (Homo sapiens, UniProt Q00613 1-529); conditions: protein: recombinant; tags: N-terminal GST; chain copies: 3; dsDNA, one strand shown
# Chain of HSF1 (Q00613 whole entry): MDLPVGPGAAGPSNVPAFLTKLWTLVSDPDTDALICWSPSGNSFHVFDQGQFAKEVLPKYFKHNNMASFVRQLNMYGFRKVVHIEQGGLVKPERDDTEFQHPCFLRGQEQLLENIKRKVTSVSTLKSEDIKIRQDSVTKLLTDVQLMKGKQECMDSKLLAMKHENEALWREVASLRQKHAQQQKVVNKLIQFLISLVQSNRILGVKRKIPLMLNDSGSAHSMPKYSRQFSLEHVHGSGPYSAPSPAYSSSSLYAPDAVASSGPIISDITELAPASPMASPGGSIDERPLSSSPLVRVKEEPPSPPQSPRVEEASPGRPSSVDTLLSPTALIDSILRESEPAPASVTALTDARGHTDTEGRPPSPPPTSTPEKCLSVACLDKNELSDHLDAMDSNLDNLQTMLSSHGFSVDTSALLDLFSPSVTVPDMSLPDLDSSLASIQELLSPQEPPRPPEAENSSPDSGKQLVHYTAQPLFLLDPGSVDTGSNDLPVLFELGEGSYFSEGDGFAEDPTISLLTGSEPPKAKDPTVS
# How it was run: as §1
# [12] = target: T7, SPIC (Homo sapiens, UniProt Q8N5J4 1-248); conditions: protein: recombinant; tags: N-terminal GST; dsDNA, one strand shown
# T7 sequence: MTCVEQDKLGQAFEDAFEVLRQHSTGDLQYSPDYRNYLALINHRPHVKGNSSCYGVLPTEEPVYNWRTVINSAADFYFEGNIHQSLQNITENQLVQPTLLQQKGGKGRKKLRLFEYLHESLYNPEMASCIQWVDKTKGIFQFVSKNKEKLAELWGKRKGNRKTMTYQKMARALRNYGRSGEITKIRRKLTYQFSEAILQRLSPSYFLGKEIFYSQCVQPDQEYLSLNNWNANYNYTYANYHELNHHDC
# How it was run: as §1
# [13] = target: ELF4 (Homo sapiens, UniProt Q99607 1-663); conditions: protein: recombinant; tags: N-terminal GST; dsDNA, one strand shown
# Chain of ELF4 (Q99607 whole entry): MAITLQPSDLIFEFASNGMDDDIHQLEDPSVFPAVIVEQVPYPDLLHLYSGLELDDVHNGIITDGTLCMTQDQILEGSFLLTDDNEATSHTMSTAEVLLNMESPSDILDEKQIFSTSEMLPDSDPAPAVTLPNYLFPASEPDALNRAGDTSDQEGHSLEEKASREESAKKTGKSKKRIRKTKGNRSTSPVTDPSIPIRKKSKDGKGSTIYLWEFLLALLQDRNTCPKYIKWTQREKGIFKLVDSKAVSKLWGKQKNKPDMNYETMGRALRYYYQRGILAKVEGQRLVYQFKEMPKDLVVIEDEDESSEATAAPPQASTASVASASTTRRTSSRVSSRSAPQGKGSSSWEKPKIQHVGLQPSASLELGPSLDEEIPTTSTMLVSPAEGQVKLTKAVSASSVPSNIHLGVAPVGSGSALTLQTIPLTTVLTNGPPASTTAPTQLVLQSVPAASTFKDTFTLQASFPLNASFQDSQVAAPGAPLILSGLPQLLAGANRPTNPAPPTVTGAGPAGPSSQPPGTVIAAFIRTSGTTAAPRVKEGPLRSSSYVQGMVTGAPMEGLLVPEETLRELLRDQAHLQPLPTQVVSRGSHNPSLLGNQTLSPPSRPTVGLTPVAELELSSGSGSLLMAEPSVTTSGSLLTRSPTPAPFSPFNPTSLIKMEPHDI
# How it was run: as §1
# [14] = target: T8, ELK4 (Homo sapiens, UniProt P28324-2 1-405); conditions: protein: recombinant; tags: N-terminal GST; dsDNA, one strand shown
# T8 sequence: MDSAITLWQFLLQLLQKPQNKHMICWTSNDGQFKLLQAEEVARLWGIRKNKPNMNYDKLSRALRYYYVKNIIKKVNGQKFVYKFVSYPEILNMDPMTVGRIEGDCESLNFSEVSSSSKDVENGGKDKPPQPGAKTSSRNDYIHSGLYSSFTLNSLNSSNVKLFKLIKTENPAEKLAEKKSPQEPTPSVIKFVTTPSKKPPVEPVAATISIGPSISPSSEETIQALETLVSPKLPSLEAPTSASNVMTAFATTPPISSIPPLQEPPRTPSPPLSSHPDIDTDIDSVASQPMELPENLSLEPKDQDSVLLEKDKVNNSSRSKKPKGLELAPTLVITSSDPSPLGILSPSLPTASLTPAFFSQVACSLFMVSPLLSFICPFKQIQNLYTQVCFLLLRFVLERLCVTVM
# How it was run: as §1
# [15] = target: T9, ETV2 (Homo sapiens, UniProt O00321 1-342); conditions: protein: recombinant; tags: N-terminal GST; dsDNA, one strand shown
# T9 sequence: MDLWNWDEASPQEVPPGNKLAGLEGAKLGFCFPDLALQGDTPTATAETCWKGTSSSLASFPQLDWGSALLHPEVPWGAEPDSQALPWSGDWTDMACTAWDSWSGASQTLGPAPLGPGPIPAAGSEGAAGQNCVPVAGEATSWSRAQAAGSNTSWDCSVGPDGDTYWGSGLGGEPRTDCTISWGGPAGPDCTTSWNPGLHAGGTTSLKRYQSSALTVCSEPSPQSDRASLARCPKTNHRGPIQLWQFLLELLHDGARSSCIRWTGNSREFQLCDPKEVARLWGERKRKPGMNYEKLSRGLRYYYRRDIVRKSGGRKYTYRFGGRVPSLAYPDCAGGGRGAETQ
# How it was run: as §1
# [16] = target: T10, ELF3 (Homo sapiens, UniProt P78545 1-371); conditions: protein: recombinant; tags: N-terminal GST; dsDNA, one strand shown
# T10 sequence: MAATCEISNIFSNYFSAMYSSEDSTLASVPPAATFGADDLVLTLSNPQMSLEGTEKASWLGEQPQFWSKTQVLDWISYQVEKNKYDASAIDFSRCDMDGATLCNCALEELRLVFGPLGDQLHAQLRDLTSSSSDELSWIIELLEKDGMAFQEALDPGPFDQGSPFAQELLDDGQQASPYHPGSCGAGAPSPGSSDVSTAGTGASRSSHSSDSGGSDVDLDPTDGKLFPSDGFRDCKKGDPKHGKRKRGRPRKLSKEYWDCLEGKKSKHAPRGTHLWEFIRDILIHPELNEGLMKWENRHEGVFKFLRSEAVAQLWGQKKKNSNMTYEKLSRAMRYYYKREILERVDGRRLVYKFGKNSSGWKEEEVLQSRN
# How it was run: as §1
# [17] = target: CRX (Homo sapiens, UniProt O43186 1-299); conditions: protein: recombinant; tags: N-terminal GST; dsDNA, one strand shown
# Chain of CRX (O43186 whole entry): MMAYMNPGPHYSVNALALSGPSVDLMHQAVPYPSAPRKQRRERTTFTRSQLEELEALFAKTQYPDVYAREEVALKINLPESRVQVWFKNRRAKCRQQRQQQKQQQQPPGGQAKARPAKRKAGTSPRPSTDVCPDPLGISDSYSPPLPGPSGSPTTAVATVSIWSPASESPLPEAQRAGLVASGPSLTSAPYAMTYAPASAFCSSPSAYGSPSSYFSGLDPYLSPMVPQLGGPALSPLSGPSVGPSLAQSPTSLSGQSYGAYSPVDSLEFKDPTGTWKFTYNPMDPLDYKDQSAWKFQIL
# How it was run: as §1
# [18] = target: ETV1 (Homo sapiens, UniProt P50549 1-477); conditions: protein: recombinant; tags: N-terminal GST; dsDNA, one strand shown
# Chain of ETV1 (P50549 whole entry): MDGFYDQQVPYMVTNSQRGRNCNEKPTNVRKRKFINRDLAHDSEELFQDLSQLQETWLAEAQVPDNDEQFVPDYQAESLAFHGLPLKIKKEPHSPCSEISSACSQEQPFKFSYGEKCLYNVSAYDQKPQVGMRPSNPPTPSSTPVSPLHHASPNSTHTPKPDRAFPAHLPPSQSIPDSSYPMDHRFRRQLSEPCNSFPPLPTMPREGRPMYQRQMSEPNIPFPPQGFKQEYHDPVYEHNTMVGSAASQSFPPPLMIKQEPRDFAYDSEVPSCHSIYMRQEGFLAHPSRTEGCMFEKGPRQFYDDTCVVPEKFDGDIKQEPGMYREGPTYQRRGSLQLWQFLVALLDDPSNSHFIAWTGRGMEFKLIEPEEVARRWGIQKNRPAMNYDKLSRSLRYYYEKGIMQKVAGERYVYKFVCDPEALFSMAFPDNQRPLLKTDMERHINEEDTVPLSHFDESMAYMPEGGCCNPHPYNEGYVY
# How it was run: as §1
sequence,measurement,setting,value
TAACGA,binding signal,[1],"1.09 fold enrichment (6-mer frequency, TF over GST control)"
same,binding signal,[2],"1.04 fold enrichment (6-mer frequency, TF over GST control)"
same,binding signal,[3],"1.07 fold enrichment (6-mer frequency, TF over GST control)"
same,binding signal,[4],"1.08 fold enrichment (6-mer frequency, TF over GST control)"
same,binding signal,[5],"1.03 fold enrichment (6-mer frequency, TF over GST control)"
same,binding signal,[6],"1.06 fold enrichment (6-mer frequency, TF over GST control)"
same,binding signal,[7],"1.1 fold enrichment (6-mer frequency, TF over GST control)"
same,binding signal,[8],"1.03 fold enrichment (6-mer frequency, TF over GST control)"
same,binding signal,[9],"1.08 fold enrichment (6-mer frequency, TF over GST control)"
same,binding signal,[10],"1.06 fold enrichment (6-mer frequency, TF over GST control)"
same,binding signal,[11],"1.23 fold enrichment (6-mer frequency, TF over GST control)"
same,binding signal,[12],"1.1 fold enrichment (6-mer frequency, TF over GST control)"
same,binding signal,[13],"1.12 fold enrichment (6-mer frequency, TF over GST control)"
same,binding signal,[14],"1.09 fold enrichment (6-mer frequency, TF over GST control)"
same,binding signal,[15],"1.04 fold enrichment (6-mer frequency, TF over GST control)"
same,binding signal,[16],"1.02 fold enrichment (6-mer frequency, TF over GST control)"
same,binding signal,[17],"1.57 fold enrichment (6-mer frequency, TF over GST control)"
same,binding signal,[18],"1.08 fold enrichment (6-mer frequency, TF over GST control)"
